Mtb betalactam – beta-lactam sensitization of Mtb H37Rv; actives 0.27% (n = 330,000); inhibition, % at 25 µM; M. tuberculosis H37Rv growth with meropenem, percent inhibition; call rule not given here;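 further: growth measured after seven days incubation then overnight dye step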
FBA Mtb inh – inhibitors of M. tuberculosis fructose-bisphosphate aldolase; actives 2.3% (n = 360,000); P9WQA3; inhibition, % at 1 µM; purified M. tuberculosis FBA, fluorescence read-out
RecA splice inh – blocks M. tuberculosis RecA intein splicing; cell-free RecA intein splicing, fluorescence; inhibition, % (concentration not given with the values); P9WHJ3; actives 0.75% (n = 290,000); in the data active means inhibition above about 30%; inconclusive means no clear call, values can overlap the other calls
UGM FP inh – blocks M. tuberculosis UGM enzyme; P9WIQ1; purified UGM, fluorescence polarization probe displacement; inhibition, % at 10 µM; actives 0.06% (n = 320,000); AID 504406; in the data active means inhibition above about 10%, passing the limit was not always enough; inconclusive means no clear call, values can overlap the other calls
Rv3671c protease – Rv3671c (M. tuberculosis) protease inhibition; inhibition, % at 5.96 µM; actives 0.048% (n = 320,000); AID 2606; in the data active means inhibition above about 38%;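 further: extracellular domain of Rv3671c used as enzyme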
Target sequence (P9WHR9 whole entry, looked up, the tested form may be a part): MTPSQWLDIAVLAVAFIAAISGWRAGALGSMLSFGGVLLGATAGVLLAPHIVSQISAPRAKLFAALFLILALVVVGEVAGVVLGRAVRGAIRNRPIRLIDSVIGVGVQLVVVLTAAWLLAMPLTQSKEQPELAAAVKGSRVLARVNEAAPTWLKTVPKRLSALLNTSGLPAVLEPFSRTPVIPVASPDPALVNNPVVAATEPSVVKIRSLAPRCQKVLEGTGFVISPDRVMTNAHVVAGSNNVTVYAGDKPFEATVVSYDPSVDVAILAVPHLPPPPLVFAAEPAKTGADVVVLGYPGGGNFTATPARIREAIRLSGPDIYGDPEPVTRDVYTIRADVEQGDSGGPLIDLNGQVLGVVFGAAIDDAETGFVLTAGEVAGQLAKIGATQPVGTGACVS
GDH-TPI counter-1 – GDH-TPI coupled enzyme inhibition counter-screen. GDH-TPI coupled enzyme counterscreen, NADH absorbance. inhibition, % at 4.8 µM. actives 1.2% (n = 360,000). AID 588335; in the data active means inhibition above about 30%
Mtb FBA confirm – Mtb FBA inhibition, confirmed. AID 651616. inhibition, % at 1 µM. purified M. tuberculosis FBA, fluorescence read-out. actives 78% (n = 5,600). shares compounds with FBA Mtb inh
GDH-TPI counter-2 – counter-screen for M. tuberculosis FBA inhibitors: GDH-TPI coupled enzyme inhibition | shares compounds with FBA Mtb inh | GDH-TPI coupled enzyme counterscreen, fluorescence | inhibition, % at 1 µM | actives 81% (n = 5,600) | AID 652141; in the data active means inhibition above about 10%
Hits are given with their value; – = inactive; ? = inconclusive; · = not tested or not shown; + = active, no number. Most compounds without a hit are left out; they make up all but 4% or so of the library. Unless noted, no stated cut-off is given here; in the data, active means inhibition above about 27%; inactive means the rest.

SMILES	Mtb betalactam	FBA Mtb inh	RecA splice inh	UGM FP inh	Rv3671c protease	GDH-TPI counter-1	Mtb FBA confirm	GDH-TPI counter-2
COc1ccccc1-c1cc(NC(C)=O)c2ncc(-c3ccc(S(C)(=O)=O)cc3)n2c1	·	58.5	·	·	·	–	71.4	61.7
Cc1ccc(-c2nc3c(=O)n(-c4ccccc4)c4c(c(=O)n(C)c(=O)n4C)c3o2)cc1	–	–	–	–	–	–	·	·
CC(=O)Nc1ccc(S(=O)(=O)NCCCN2CCN(Cc3ccccc3)CC2)cc1Cl	–	–	–	–	–	–	·	·
Cc1cccc(-n2c(=O)[nH]c3c(C(N)=O)nc(CC(C)C)nc32)c1	–	46	–	–	–	–	94	76
Cc1cc(-n2c(C)cc(C(=O)COc3ccc(Cl)cc3C(N)=O)c2C)no1	–	–	·	–	–	–	·	·
CC(=O)N1CCN(S(=O)(=O)c2cccc(C(=O)NNC(=O)c3ccc(Br)cc3)c2)CC1	·	–	·	·	·	–	·	·
CCN1CCN(CCCNC(=O)c2ccc3c(c2)N(Cc2ccc(C)cc2)CCS3)CC1	–	76.2	–	–	–	–	131.4	102.5
Cc1ncc(CN2CCCC(C(=O)Nc3ccc(-n4ccnc4C)cc3)C2)cn1 (centres undefined)	–	–	–	–	–	–	·	·
COc1ccc(CCNC(=O)c2ccc3c(c2)N(Cc2ccc(F)cc2)CCS3)cc1OC	–	72.3	–	–	–	–	55.3	32.7
CC1(C)Cc2nc(N)c(C(=O)NCCO)cc2CO1	–	98.1	–	–	–	–	+	+
COc1ccccc1-n1c(SCc2cc(=O)oc3cc(O)ccc23)nc2ccccc2c1=O	–	72.0	–	–	–	–	–	–
CCOC(=O)c1[nH]c2ccc(OC)cc2c1NC(=O)OC	–	38	–	–	–	–	+	146
N=c1c(C(=O)NCc2ccccc2)cc2c(=O)n3ccccc3nc2n1CCCN1CCOCC1	–	79	·	–	–	–	–	–
N#Cc1c(C(F)(F)F)cc(-c2cccs2)nc1SCc1cccnc1	–	–	–	–	–	–	·	·
CC(=O)NN1C(=O)c2ccccc2NC1c1cccnc1 (centres undefined)	–	30	–	–	–	–	77	72
CC1CCCCN1C(=O)COC(=O)c1cccc(NS(=O)(=O)c2ccccc2)c1 (centres undefined)	–	–	–	–	–	–	·	·
CCOC(=O)CSc1n[nH]c(NC(=O)CC)n1	–	–	–	–	–	–	·	·
COc1cc(CCC(=O)NCc2ccc(F)cc2)cc(OC)c1OC	–	33	–	–	–	–	54	47
O=C(c1cc(-c2cccs2)nc2ccccc12)N1CCN(S(=O)(=O)c2cccc(F)c2)CC1	–	38	–	–	–	–	123	92
CCOC(=O)N1CCC(Nc2nc3ccccc3n3nnnc23)CC1	–	35	–	–	–	–	47	40
CCCCn1c(N)c(N(CCOC)C(=O)CSc2nnc(-c3ccco3)n2CC)c(=O)[nH]c1=O	–	–	·	–	–	–	·	·
CC(=O)Nc1cc(-c2ccccc2Cl)cn2c(-c3ccc(S(C)(=O)=O)cc3)cnc12	·	41.5	·	·	·	–	+	182.6
CN(C(=S)NC(=O)C12CC3CC(CC(C3)C1)C2)c1ccc(O)cc1	–	–	·	–	–	–	·	·
CCc1nc2c(OCCC3CCCCC3)cccn2c1N(C)C(=O)c1ccccc1F	·	–	·	·	·	–	·	·
Fc1ccc2nc(Nc3nc4c(F)cccc4s3)sc2c1	–	35	–	–	–	–	–	–
SMILES	Mtb betalactam	FBA Mtb inh	RecA splice inh	UGM FP inh	Rv3671c protease	GDH-TPI counter-1	Mtb FBA confirm	GDH-TPI counter-2
O=C(COC(=O)c1ccccc1NCCO)NCCc1ccccc1	–	77	–	?	–	–	47	38
CCc1nnc(NS(=O)(=O)c2ccc(NC(=O)c3ccccc3O)cc2)s1	–	73	–	–	–	–	35	26
CNC(=O)[C@H]1O[C@@H](n2cnc3c(NCc4cccc(I)c4)ncnc32)[C@H](O)[C@@H]1O	–	–	·	–	–	–	·	·
COc1ccc(NC(=O)c2ccc3c(=O)n4c(nc3c2)CCCCC4)cc1	–	–	–	–	–	–	·	·
CC(C)CNC(=O)c1coc(=O)c(Br)c1	–	–	–	–	–	–	·	·
O=Cc1cn(-c2ccccc2)nc1-c1ccc(F)cc1	–	–	–	–	–	–	·	·
COc1cc(/C=N/NC(=O)c2ccc3c(c2)OCCO3)cc(Cl)c1O	?	–	–	–	–	–	·	·
CCc1cc(C(=O)c2ccc(OC)cc2)c(NC(=O)CCC(=O)O)s1	–	–	–	–	–	–	·	·
COc1ccc(OC)c(/C=N/NC(=O)CSc2cc(C)nc3c(OC)cccc23)c1	–	29.7	–	–	–	–	49.7	35.3
CNS(=O)(=O)c1cc(NC(=O)c2cnc(SC)n2-c2ccccc2)ccc1C	–	–	–	–	–	–	·	·
O=C(Cc1ccccc1)Nc1nnc(-c2cccs2)s1	–	68.0	–	–	–	–	106.3	82.8
CC(C)CN1Cc2cc(-c3ccccc3)ccc2-n2nncc2C1	·	31	·	·	·	·	+	+
CC(=O)NN1C(=O)c2ccccc2NC1c1ccccc1F (centres undefined)	–	34	–	–	–	–	81	51
O=C(Nc1nc2cc3c(cc2s1)OCCO3)c1ccncc1	–	–	–	–	–	–	·	·
FC(F)(F)c1ccc(/C=N/n2c(C3CCCCC3)n[nH]c2=S)cc1	?	–	–	–	–	–	·	·
Cc1ccccc1N=Nc1c(O)n(C)c2ccccc12	–	–	–	–	–	–	·	·
COc1ccc(C2Nc3ccccc3C(=O)N2Cc2ccccc2)cc1COc1ccccn1 (centres undefined)	–	78	–	–	–	–	64	54
COc1c(N2CCNC(C)C2)c(F)cc2c(=O)c(C(=O)O)cn(C3CC3)c12 (centres undefined)	–	·	–	–	–	·	·	·
Cc1cc(NCCCO)n2nc(-c3cccs3)cc2n1	–	33	–	–	–	–	68	56
O=C(Nc1cc(SCCO)cc([N+](=O)[O-])c1)c1ccco1	–	–	–	–	–	–	·	·
Cc1cc2c(cc1S(=O)(=O)NCc1ccccc1)OCC(=O)N2	–	–	–	–	–	–	·	·
FC(F)(F)c1ccc2c(c1)NCC1CCCN21 (centres undefined)	–	45	–	–	–	–	54	50
Cc1cc(C(=O)N(C)CC(=O)Nc2ccc(F)c(F)c2F)no1	–	–	–	–	–	–	·	·
O=C(NC(=S)NCc1ccccc1)c1cccc(Cl)c1	–	–	–	–	–	–	·	·
O=c1oc2ccc3ccccc3c2cc1-c1nc2ccccc2o1	–	46.5	–	–	–	–	73.3	67.4

Screening data from PubChem BioAssay.
